{
  "source": "PubChem BioAssay",
  "data": [
    {"test_system": "not listed separately", "assay": "probe aNOTCH2 binding on compound microarray – biochemical, small-molecule microarray, 635/667 nm fluorescence, primary screen (AID 1121);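 further: score merges feature fluorescence read at 667 nm with its signal to noise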", "details": "higher = more signal", "values": [
      {"compound": "COC(=O)[C@@]1(Cc2ccc(F)cc2)[C@H]2c3cc(C(=O)N4CCCC4)n(CCc4ccc(OC)c(Br)c4)c3C[C@H]2CN1C(=O)c1ccccc1", "composite z-score": 0.323},
      {"compound": "Cc1c(NC(=O)/C(C#N)=C/C=C/c2ccccc2)c(=O)n(-c2ccccc2)n1C", "composite z-score": 0.136},
      {"compound": "C=C(C(=O)CC[C@@H](OC(=O)c1cccnc1)c1ccc(OCCO)cc1)C(C)C", "composite z-score": -0.179},
      {"compound": "O=c1cccc(-c2cccc3ccccc23)o1", "composite z-score": 0.0135},
      {"compound": "Cc1ccc(S(=O)(=O)N2CC(C(=O)O)=CCC2c2ccccc2)cc1", "note": "(stereo not given)", "composite z-score": -0.106},
      {"compound": "O=S(=O)(NCCCO)c1ccc(Br)cc1", "composite z-score": -0.057},
      {"compound": "C=CCOC(=O)[C@@H]1[C@H]2C(=O)O[C@H](c3ccccc3)[C@H](c3ccccc3)N2[C@H](c2ccc(OCCOC(=O)[C@H]3C[C@H]4C(=O)N[C@@H](Cc5ccccc5)C(=O)N4[C@H]3c3ccc(O)cc3)cc2)[C@@]12C(=O)Nc1ccc(I)cc12", "composite z-score": 0.27},
      {"compound": "C=CCNC(=O)[C@H]1[C@@H]2C(=O)O[C@@H](c3ccccc3)[C@@H](c3ccccc3)N2[C@@H](c2ccc(O)cc2)[C@]12C(=O)Nc1ccc(C#Cc3ccc(OC)cc3)cc12", "composite z-score": 0.0086},
      {"compound": "C[N+](C)(C)CCCC[C@@H]1NC(=O)[C@H]2C[C@@H](C(=O)O)[C@@H](c3cccc(OCCO)c3)N2C1=O", "composite z-score": 0.402},
      {"compound": "Cn1c2c(c3ccccc31)C(=O)C1NC2C=CC1(C)C(=O)OCc1ccccc1", "note": "(stereo not given)", "composite z-score": -0.166},
      {"compound": "CCCCC(=C=CC[C@H](O)c1ccccc1OCCO)C[C@H](O)c1cc(Cl)cc(Cl)c1O", "composite z-score": -0.175},
      {"compound": "COc1c(C)cc(-c2cc3c(c(-c4ccccc4)n2)[Si](C(C)C)(C(C)C)O[C@H]3c2ccccc2)cc1C", "composite z-score": -0.154},
      {"compound": "C=CCN1Cc2ccccc2C[C@]2(N=C(c3ccc(OCCCO)cc3)O[C@@H]2c2ccccc2)C1=O", "composite z-score": 0.101},
      {"compound": "O=C(N1CCCCC1)[C@]1(CCS(=O)(=O)c2ccccc2)N=C(c2ccc(OCCCO)cc2)O[C@@H]1c1ccccc1", "composite z-score": 0.0161},
      {"compound": "COc1ccc([Si](C)(C)[C@@H]2[C@@H](CCO)O[C@]3(C(=O)N(Cc4ccccc4)c4ccc(N(C=O)c5ccccc5)cc43)[C@H]2C)cc1", "composite z-score": -0.0682},
      {"compound": "Cc1ccc(S[C@]2(C(=O)NCCCN(C)C)CC(=O)N(C(C)C)[C@@H]2c2ccc(CO)cc2I)cc1", "composite z-score": -0.127},
      {"compound": "C=C(COC)C(=O)CC[C@H](OC(=O)c1cccnc1)c1ccccc1OCCO", "composite z-score": -0.0846},
      {"compound": "CC(c1ccccc1)C(O)C1C=CC2C(=O)N(Cc3ccccc3)C(=O)C2N1n1cnnc1", "note": "(stereo not given)", "composite z-score": -0.046},
      {"compound": "CN1C(=O)C2C=CC(C(O)C(C)(C)C)N(Nc3ccccc3)C2C1=O", "note": "(stereo not given)", "composite z-score": -0.029},
      {"compound": "CS(=O)(=O)CCOC(=O)C1=CC(c2ccc(CO)cc2)=CC(c2cccs2)N(Cc2cccc(OC(F)(F)F)c2)C=C1C(=O)OCCS(C)(=O)=O", "note": "(stereo not given)", "composite z-score": -0.0259},
      {"compound": "Cc1ccc([C@H]2C(C(=O)O)=C[C@@H](C(C)C)N2S(=O)(=O)c2ccc(C)cc2)cc1", "composite z-score": 0.0161},
      {"compound": "COC(=O)[C@@]1(Cc2ccc(OC)cc2)[C@H]2c3cc(C(=O)N(C)C)n(Cc4ccc(OC)c(OC)c4)c3C[C@H]2CN1C(=O)c1ccccc1", "composite z-score": 0.218},
      {"compound": "CN1C(=O)C2C=CC(C(O)C=Cc3ccc([N+](=O)[O-])cc3)N(N3CCCCC3)C2C1=O", "note": "(stereo not given)", "composite z-score": 0.713},
      {"compound": "C=CCOC(=O)[C@H]1[C@@H]2C(=O)O[C@@H](c3ccccc3)[C@@H](c3ccccc3)N2[C@@H](c2ccc(OCCOC(=O)[C@H]3C[C@H]4C(=O)N[C@@H](CCCC[N+](C)(C)C)C(=O)N4[C@H]3c3ccc(O)cc3)cc2)[C@]12C(=O)Nc1ccccc12", "composite z-score": -0.14},
      {"compound": "[N-]=[N+]=Nc1ccccc1[C@@H]1OC(c2ccc(OCCCO)cc2)=N[C@]1(CCS(=O)(=O)c1ccccc1)C(=O)N1CCCCC1", "composite z-score": 0.139}
    ]},
    {"molecular_target": "Carbonic anhydrase 2 (Homo sapiens) (UniProt P00918)", "assay": "compounds binding carbonic anhydrase 2 – biochemical, small-molecule microarray, Alexa647-labelled CAII, profiling panel (AID 1122)", "details": "CAII-A647 binding fluorescence, higher = more signal", "values": [
      {"compound": "[N-]=[N+]=NCc1ccccc1[C@H]1OC(c2ccc(OCCCO)cc2)=N[C@@]1(Cc1ccccc1)C(=O)NCC(O)CO", "note": "(stereo not given in full)", "composite z-score": 0.76},
      {"compound": "NC(=O)NCC#Cc1ccc2c(c1)[C@]1(C(=O)N2)[C@H](c2ccccc2OCCO)N2[C@H](c3ccccc3)[C@H](c3ccccc3)OC(=O)[C@H]2[C@@H]1C(=O)N1CCCCCCC1", "composite z-score": 0.951},
      {"compound": "CC(C)(C)OC(=O)CC[C@@]1(C(N)=O)N=C(c2ccc(OCCCO)cc2)O[C@@H]1c1ccccc1N=[N+]=[N-]", "composite z-score": 0.616},
      {"compound": "C=CCC(OC(C)=O)[C@@H]1[C@@H](N(Cc2ccc(-c3cccc(C(F)(F)F)c3)o2)C(=O)Cc2ccc(OC)cc2)c2cc(OCCCO)ccc2N1C(=O)Cc1ccc(OC)cc1", "note": "(stereo not given in full)", "composite z-score": 0.158},
      {"compound": "CCOC(=O)C1=CC[C@@H](c2cccc(Cl)c2)N(S(=O)(=O)c2ccc(C)cc2)[C@H]1c1ccc(C#N)cc1", "composite z-score": 0.728},
      {"compound": "Cc1ccc(F)cc1S(=O)(=O)N[C@@H]1CCN(Cc2ccc(C(F)(F)F)cc2)C1", "composite z-score": -0.171},
      {"compound": "C/C=C/[C@H](CCn1cc([C@H](O)c2ccccc2)nn1)[Si](C)(C)c1ccc(OC)cc1", "composite z-score": 0.017},
      {"compound": "COCC1C2CC[C@H]3C(OCc4ccc(F)cc4C(F)(F)F)OC[C@]4(C)[C@H]3C2=C(CN4C(=O)OC(C)(C)C)[C@H](C)C1COC", "note": "(stereo not given in full)", "composite z-score": 0.698},
      {"compound": "C=C(/C(=C/C[C@@H](OC(=O)c1ccncc1)c1ccc(CO)o1)c1cc(C(=O)OC)ccc1OC)C(C)C", "composite z-score": 0.588},
      {"compound": "O=C1O[C@@H](c2ccccc2)[C@@H](c2ccccc2)N2[C@@H](c3ccc(O)cc3)[C@]3(C(=O)Nc4ccccc43)[C@@H](C(=O)N3CCCCCCC3)[C@H]12", "composite z-score": 0.89},
      {"compound": "COC(=O)[C@@]1(Cc2ccc(F)cc2)[C@H]2c3cc(C(=O)N4CCCC4)n(CCc4ccc(OC)c(Br)c4)c3C[C@H]2CN1C(=O)c1ccccc1", "composite z-score": 0.599},
      {"compound": "Cc1c(NC(=O)/C(C#N)=C/C=C/c2ccccc2)c(=O)n(-c2ccccc2)n1C", "composite z-score": 0.682},
      {"compound": "C=C(C(=O)CC[C@@H](OC(=O)c1cccnc1)c1ccc(OCCO)cc1)C(C)C", "composite z-score": 0.0384},
      {"compound": "O=c1cccc(-c2cccc3ccccc23)o1", "composite z-score": 0.475},
      {"compound": "Cc1ccc(S(=O)(=O)N2CC(C(=O)O)=CCC2c2ccccc2)cc1", "note": "(stereo not given)", "composite z-score": 0.881},
      {"compound": "O=S(=O)(NCCCO)c1ccc(Br)cc1", "composite z-score": 0.62},
      {"compound": "C=CCOC(=O)[C@@H]1[C@H]2C(=O)O[C@H](c3ccccc3)[C@H](c3ccccc3)N2[C@H](c2ccc(OCCOC(=O)[C@H]3C[C@H]4C(=O)N[C@@H](Cc5ccccc5)C(=O)N4[C@H]3c3ccc(O)cc3)cc2)[C@@]12C(=O)Nc1ccc(I)cc12", "composite z-score": 0.554},
      {"compound": "C=CCNC(=O)[C@H]1[C@@H]2C(=O)O[C@@H](c3ccccc3)[C@@H](c3ccccc3)N2[C@@H](c2ccc(O)cc2)[C@]12C(=O)Nc1ccc(C#Cc3ccc(OC)cc3)cc12", "composite z-score": 0.38},
      {"compound": "C[N+](C)(C)CCCC[C@@H]1NC(=O)[C@H]2C[C@@H](C(=O)O)[C@@H](c3cccc(OCCO)c3)N2C1=O", "composite z-score": 0.758},
      {"compound": "Cn1c2c(c3ccccc31)C(=O)C1NC2C=CC1(C)C(=O)OCc1ccccc1", "note": "(stereo not given)", "composite z-score": 0.682},
      {"compound": "CCCCC(=C=CC[C@H](O)c1ccccc1OCCO)C[C@H](O)c1cc(Cl)cc(Cl)c1O", "composite z-score": 0.649},
      {"compound": "COc1c(C)cc(-c2cc3c(c(-c4ccccc4)n2)[Si](C(C)C)(C(C)C)O[C@H]3c2ccccc2)cc1C", "composite z-score": -0.0516},
      {"compound": "C=CCN1Cc2ccccc2C[C@]2(N=C(c3ccc(OCCCO)cc3)O[C@@H]2c2ccccc2)C1=O", "composite z-score": 0.605},
      {"compound": "O=C(N1CCCCC1)[C@]1(CCS(=O)(=O)c2ccccc2)N=C(c2ccc(OCCCO)cc2)O[C@@H]1c1ccccc1", "composite z-score": 0.639},
      {"compound": "COc1ccc([Si](C)(C)[C@@H]2[C@@H](CCO)O[C@]3(C(=O)N(Cc4ccccc4)c4ccc(N(C=O)c5ccccc5)cc43)[C@H]2C)cc1", "composite z-score": 0.497},
      {"compound": "Cc1ccc(S[C@]2(C(=O)NCCCN(C)C)CC(=O)N(C(C)C)[C@@H]2c2ccc(CO)cc2I)cc1", "composite z-score": 0.721},
      {"compound": "C=C(COC)C(=O)CC[C@H](OC(=O)c1cccnc1)c1ccccc1OCCO", "composite z-score": 0.286},
      {"compound": "CC(c1ccccc1)C(O)C1C=CC2C(=O)N(Cc3ccccc3)C(=O)C2N1n1cnnc1", "note": "(stereo not given)", "composite z-score": 0.415},
      {"compound": "CN1C(=O)C2C=CC(C(O)C(C)(C)C)N(Nc3ccccc3)C2C1=O", "note": "(stereo not given)", "composite z-score": 0.847},
      {"compound": "CS(=O)(=O)CCOC(=O)C1=CC(c2ccc(CO)cc2)=CC(c2cccs2)N(Cc2cccc(OC(F)(F)F)c2)C=C1C(=O)OCCS(C)(=O)=O", "note": "(stereo not given)", "composite z-score": 0.664},
      {"compound": "Cc1ccc([C@H]2C(C(=O)O)=C[C@@H](C(C)C)N2S(=O)(=O)c2ccc(C)cc2)cc1", "composite z-score": 0.772},
      {"compound": "COC(=O)[C@@]1(Cc2ccc(OC)cc2)[C@H]2c3cc(C(=O)N(C)C)n(Cc4ccc(OC)c(OC)c4)c3C[C@H]2CN1C(=O)c1ccccc1", "composite z-score": 0.587},
      {"compound": "CN1C(=O)C2C=CC(C(O)C=Cc3ccc([N+](=O)[O-])cc3)N(N3CCCCC3)C2C1=O", "note": "(stereo not given)", "composite z-score": 0.766},
      {"compound": "C=CCOC(=O)[C@H]1[C@@H]2C(=O)O[C@@H](c3ccccc3)[C@@H](c3ccccc3)N2[C@@H](c2ccc(OCCOC(=O)[C@H]3C[C@H]4C(=O)N[C@@H](CCCC[N+](C)(C)C)C(=O)N4[C@H]3c3ccc(O)cc3)cc2)[C@]12C(=O)Nc1ccccc12", "composite z-score": 0.456},
      {"compound": "[N-]=[N+]=Nc1ccccc1[C@@H]1OC(c2ccc(OCCCO)cc2)=N[C@]1(CCS(=O)(=O)c1ccccc1)C(=O)N1CCCCC1", "composite z-score": 0.625}
    ]}
  ]
}
